# Source: PubChem (National Center for Advancing Translational Sciences (NCATS))
# SW480 rereplic: induces DNA re-replication in SW480 colon adenocarcinoma cells; SW480 DNA re-replication, Hoechst DNA content imaging, 48 h; Potency, µM (top dose mostly 46.1 µM), for inactives: top-dose re-replication activation, usual class: activators; 340,000 compounds, 1.8% hits; further: % of control where 0% means no effect; nearly all actives have a fitted effect of over 55% in size
#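 Image-based read-out: total Hoechst fluorescence of nuclei (405 nm excitation, 500-530 nm emission), with hits raising the fraction of high-intensity nuclei. SW480 colon cells incubated 48 hr with compounds at 37 C.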
# KB-3-1 cytotox: KB-3-1 parental cell cytotoxicity. AID 1347075. Potency, µM (top dose mostly 46.1 µM), usual class: cytotoxic. 400,000 compounds, 1.4% hits. KB-3-1 viability, CellTiter-Glo ATP luminescence, 72 h; further: on the % scale 0 is the no-effect control and ±100 the full control effect; nearly all actives have a fitted effect of over 60% in size
#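 KB-3-1 parental drug-naive adenocarcinoma cells in DMEM/10% FBS, incubated 72 h at 37 C with pin-transferred compounds across a concentration series. Viability by CellTiter-Glo luminescence; concentration-response curves fitted after normalization.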
# HT1080 IDH1KD tx: kills HT-1080 cells with IDH1 knockdown. 360,000 compounds, 2% hits. HT-1080 IDH1 knockdown viability, ATP luminescence, 48 h. Potency, µM (top dose mostly 46.1 µM), for the others: at the top dose activity, negative = toxicity, hits mostly cytotoxic;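 further: 0% = DMSO wells and -100% = cell-free medium wells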
#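 Luminescent ATP read-out (CellTiter-Glo, 10 min at room temperature) after 48 h compound exposure at 37 °C gave viability of IDH1-knockdown HT-1080 cells. Activity was normalised to DMSO and cell-free wells, then fitted as concentration-response curves.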
# MCF10A rerep: induces DNA re-replication in MCF 10a normal breast cells; MCF 10A DNA re-replication, Hoechst nuclear intensity, 48 h; Potency, µM (highest dose often 46.1 µM), for inactives: at the top dose activity, positive = re-replication, most hits filed as activators; 350,000 compounds, 2.9% hits; further: % of control where 0% means no effect; nearly all actives have a fitted effect of over 50% in size
# KB-V1 cytotox: KB-V1 MDR subline cytotoxicity; Potency, µM (titrated, usually from 46.1 µM), most hits filed as cytotoxic; 400,000 compounds, 3.4% hits; AID 1347076; KB-V1 MDR cells viability, CellTiter-Glo, 72 h; further: on the % scale 0 is the no-effect control and ±100 the full control effect; nearly all actives have a fitted effect of over 60% in size
#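 Compound-treated KB-V1 multidrug-resistant cells, 72 h, 37 degrees C; viability by CellTiter-Glo. Fitted qHTS curves give the values.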
# HT1080-NT tox: kills 2HG-producing HT-1080-NT fibrosarcoma cells; 360,000 compounds, 1.6% hits; HT-1080-NT fibrosarcoma viability, CellTiter-Glo ATP luminescence, 48 h; Potency, µM (top dose mostly 46.1 µM), for the others: at the top dose activity, negative = less viability, actives largely listed as cytotoxic;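 further: NT is the 2HG producing partner of a matched IDH1 knockdown line; 0% = DMSO-treated cells and -100% = media-only wells without cells; nearly all actives have a fitted effect of over 55% in size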
#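 Viability of the 2HG-overproducing fibrosarcoma line after 48 hours of compound exposure at 37 degrees C was determined by luminescence with CellTiter-Glo, and concentration-effect curves were then fitted and categorized.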
# Starred values were filed as active, the others as inactive; i = inactive; ? = inconclusive; / = no result shown; ! = a repeat was not active; [ ] = dose if it differs, or a comment. Shown are actives, neighbours in structure and some others; about 8% of the full set was active somewhere. The call rests on the fitted dose curve; in most records, active means well fitted curve in the direction sought with a large enough effect; inconclusive means small, poorly fitted or top-dose-only effect, or another doubt; inactive means no such curve, though single readings can be large; an effect the other way counts as inactive or inconclusive. Potency means the concentration at half of the fitted maximal effect.
SMILES,SW480 rereplic,KB-3-1 cytotox,HT1080 IDH1KD tx,MCF10A rerep,KB-V1 cytotox,HT1080-NT tox
NC(=O)c1nsc(C(=O)N(c2ccc(Cl)cc2)C(C(=O)NCC2CCCO2)c2cccs2)c1N (centres undefined),?,i,4.1%,7.9%,i,24.4%
CCOc1ccc(NCc2nc3ccccc3n2CCOc2ccccc2)cc1,?,?,?,?,?,-14.1%
COc1ccc(-c2cc(C(=O)Nc3ccccc3N3CCOCC3)c3ccccc3n2)cc1OC,?,?,?,16.4µM*,?,-10.0%
O=C(NCc1ccc(Cl)cc1)C(=O)Nc1cccc(Br)c1,/,?,/,/,i,/
O=C(NCC(c1cccs1)N1CCOCC1)c1cccc([N+](=O)[O-])c1 (centres undefined),23.8%,i,?,7.3%,i,?
CC(=O)c1cccc(Nc2ccc(-c3ccccc3F)nn2)c1,-2.8%,i,-4.3%,-0.5%,i,0.4%
CCOc1ccc(-n2cc(C(=O)NCc3ccco3)c3cc(OC)c(OC)cc3c2=O)cc1,11.4%,0.517µM*,-3.7%,?,i,-3.5%
COC(=O)c1ccc(NC(=O)CN(c2cccc(C(F)(F)F)c2)S(C)(=O)=O)cc1,/,i,/,/,i,/
O=C(c1ccccn1)N1CCN(c2ccc(C(F)(F)F)cn2)CC1,-7.0%,i,-4.5%,16.1%,16.4µM*,-15.5%
CC1Cc2ccccc2N1S(=O)(=O)c1cnc(Cl)c(Br)c1 (centres undefined),?,i,-12.3%,?,i,-0.7%
CC(C)=CNNC(=O)c1ccc(O)cc1,/,i,/,/,i,/
COc1ccc(CCNc2ncnc3onc(C)c23)c(OC)c1,/,?,/,/,i,/
O=c1c(Cl)c(Cl)cnn1Cc1nnc(-c2ccccc2Br)o1,4.61µM*,i,9.2µM*,3.26µM*,?,11.6µM*
COc1cc(C2C(=O)N(C3CCCC3)CC(=O)N2Cc2ccco2)ccc1OC(C)C (centres undefined),-3.3%,i,-0.9%,-3.9%,3.66µM*,9.3%
Cc1ccc(S(=O)(=O)NC(=NC(C)C)c2ccccc2)cc1,?,i,3.9%,0.517µM*,?,12.5%
CCC(=O)Nc1cc(ON=C(C)C)cc([N+](=O)[O-])c1,-4.9%,i,7.9%,-3.0%,i,-1.2%
N=c1c2c(n(Cc3ccc(F)cc3)c3c1CCC3)CCCC2,-1.1%,?,?,8.6%,i,?
COC(=O)CSc1nc(C)cc(C)c1C#N,3.7%,?,0.9%,15.0%,?,16.3%
COc1cc2c(C(=O)N(C)c3cc(Cl)ccc3OC)cn(CC(C)C)c(=O)c2cc1OC,/,i,/,/,?,/
CCOC(=O)/C(=C\c1cccnc1)C(=O)c1cc(C(C)=O)c(Nc2ccccc2)s1,3.66µM*,3.26µM*,4.11µM*,2.91µM*,6.51µM*,5.8µM*
Cc1nn(Cc2ccccc2)c(C)c1NC(=O)CSc1nc2sc3c(c2c(=O)n1C)CCC3,-7.0%,9.2µM*,-8.9%,1.3%,?,0.5%
COc1ccc(-c2noc(-c3ccc(N4CCC(C)CC4)c([N+](=O)[O-])c3)n2)cc1OC,/,i,/,/,?,/
Cc1ccc(SCCC(=O)N2CCN(S(=O)(=O)c3ccccc3)CC2)cc1,10.5%,/,-14.4%,?,/,-0.6%
Cc1ccccc1C(=O)Nc1sc(C)c(C)c1C(=O)c1ccccc1,5.6%,i,5.0%,22.4%,7.31µM*,13.2%
CCn1c(C)nnc1SCC(=O)Nc1cccc(Cl)c1,14.6µM*,i,9.5%,1.5%,?,4.9%
SMILES,SW480 rereplic,KB-3-1 cytotox,HT1080 IDH1KD tx,MCF10A rerep,KB-V1 cytotox,HT1080-NT tox
CC(C)(C)c1ccc(CN2C3=NCCCN3c3ccccc32)cc1,?,?,23.1µM*,?,?,?
O=C(NCCN1C(=O)S/C(=C\c2ccc(OC(F)F)cc2)C1=O)C1=COCCO1,20.6µM*,?,?,18.4µM*,?,?
COc1cc(C(C[N+](=O)[O-])c2c(N)n(C)c(=O)n(C)c2=O)ccc1O (centres undefined),?,?,20.6µM*,18.4µM*,?,?
O=C(c1ccc2c(=O)n(C3CCCC3)c(=S)[nH]c2c1)N1CCCCCC1,-3.3%,?,-0.1%,-1.3%,7.31µM*,-10.3%
Cc1ccc(CNC(=O)CCc2c(C)nc3nc(C)nn3c2C)cc1,/,i,/,/,i,/
CCOC(=O)c1c(C)oc2ncnc(N3CCN(c4ccccc4)CC3)c12,/,i,/,/,?,/
Cc1cc(C)c2c(N)c(C(=O)N/N=C/c3ccccc3)sc2n1,13µM*,i,12.2%,9.2µM*,i,?
Cc1cc(C)cc(Nc2cc(C(=O)NC3CCC(C)CC3)c3ccccc3n2)c1 (centres undefined),/,i,/,/,i,/
Cn1nc(C(C)(C)C)cc1C(=O)N1CCCCC1c1cc(C(=O)NCc2ccc(F)cc2)no1 (centres undefined),/,?,?,/,4.11µM*,-23.8%
Fc1ccc(-n2cc(-c3ccccc3)c3c(=S)nc[nH]c32)cc1,-0.7%,18.4µM*,?,-1.4%,i,-28.9%
CCOc1ccc(/C=C/C(O)=C2/C(=O)N(C)C3(C)CC2c2ccccc2O3)cc1OC (centres undefined),13µM*,23.1µM*,3.66µM*,?,?,?
CNC(=O)c1cc2n(n1)CCCN(Cc1ccc(F)cc1)C2=O,/,i,/,/,i,/
COc1cc(SC)ccc1C(=O)OCC(=O)N1CC(=O)Nc2ccccc21,1.5%,i,-3.9%,0.5%,i,-2.1%
COc1ccc(C(=O)Oc2c(C)occc2=O)cc1OC,-2.3%,i,-2.5%,0.1%,?,-4.3%
